In PubChem BioAssay (EPA / NIEHS) one finds outcome and AC50 data, which are given here for 13 compounds.

Records with an inconclusive call do not appear. The source made the active and inactive calls. The calls were made as follows, unless noted: active = hit-call score of the fitted dose curve at least 0.9, where 1 is the maximum; inactive = score below 0.9.

The target in assay [1] is Estrogen receptor (Homo sapiens) (UniProt P03372). Kind of assay: ATG_ERa_TRANS: Attagene TRANS-FACTORIAL HepG2 Assay for human Estrogen Receptor alpha (ERa) (AID 2282970; active = hit-call score of the fitted dose curve at least 0.9, where 1 is the maximum). Conditions: HepG2 Attagene TRANS ERa GAL4 reporter, mRNA. Summed up: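 Transfected HepG2 cells carrying GAL4-UAS-driven reporter units were dosed for 24 hours. Total RNA was reverse-transcribed, reporter sequences PCR-amplified, FAM-labelled, HpaI-digested and resolved by capillary electrophoresis. Increases over DMSO control defined activity.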
Chain of Estrogen receptor (Homo sapiens) (P03372 whole entry, looked up, the tested form may be a part): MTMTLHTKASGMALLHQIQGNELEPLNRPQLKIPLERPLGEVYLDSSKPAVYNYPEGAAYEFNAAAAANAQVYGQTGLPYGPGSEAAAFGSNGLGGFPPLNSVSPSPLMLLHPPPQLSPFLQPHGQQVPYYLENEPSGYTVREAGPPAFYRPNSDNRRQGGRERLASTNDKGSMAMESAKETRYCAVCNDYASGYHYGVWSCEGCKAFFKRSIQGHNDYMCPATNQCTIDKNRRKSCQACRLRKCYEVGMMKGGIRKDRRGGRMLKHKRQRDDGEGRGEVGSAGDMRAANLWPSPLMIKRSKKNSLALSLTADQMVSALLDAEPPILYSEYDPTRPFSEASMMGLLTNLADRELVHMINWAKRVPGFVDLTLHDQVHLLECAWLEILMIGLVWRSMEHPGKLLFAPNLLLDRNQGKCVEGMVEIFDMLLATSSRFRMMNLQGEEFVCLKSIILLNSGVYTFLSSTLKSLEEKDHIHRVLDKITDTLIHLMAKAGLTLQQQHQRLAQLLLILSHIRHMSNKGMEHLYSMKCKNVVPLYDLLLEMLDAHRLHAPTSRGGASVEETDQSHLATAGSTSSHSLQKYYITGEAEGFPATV

A short description of assay [2]: BSK_3C_SRB: Viability Assessment in the BioMAP Diversity Plus: 3C Assay (AID 2283023).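 Also: fitted both ways against DMSO so a hit may be signal rise or drop.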 Conditions: primary human endothelial cells (HUVEC). Summed up: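 Cells were dosed with chemical, cultured 24 h, fixed with 10% TCA, stained with 0.1% SRB and read at 560 nm. Human umbilical vein endothelium was used; DMSO served as negative control and baseline.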
Read-out in assay [3]: Pselectin, SELP (gene 6403)
Description: BSK_4H_Pselectin: BioMAP Diversity Plus: 4H Assay for Pselectin Biomarker Activity (AID 2283026). As to conditions: primary human endothelial cells (HUVEC); actives raise or lower the signal. Summed up:
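Endothelial primary cells (human umbilical vein) are dosed, incubated 24 h, and assayed for surface P-selectin by ELISA; responses in either direction are fitted relative to the DMSO negative control.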

Assay [4] in a line: BSK_4H_SRB: Viability Assessment in the BioMAP Diversity Plus: 4H Assay (AID 2283027).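 Also: cells exposed to compound for 24 h before staining.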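 As to AC50: curves fitted both ways versus DMSO so AC50 may be loss or gain.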 Conditions: primary human endothelial cells (HUVEC). Summed up: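 HUVEC, 24 h post-dose; 10% TCA fix, 0.1% SRB stain, A560 nm. Total protein = overt cytotoxicity, parallel to biomarker read. Bidirectional fit vs DMSO baseline.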
Read-out in assay [5]: Urokinase-type plasminogen activator receptor (uPAR), PLAUR (gene 5329)
Description: BSK_4H_uPAR: BioMAP Diversity Plus: 4H Assay for Urokinase-type plasminogen activator receptor (uPAR) Biomarker Activity (AID 2283030). Conditions: primary human endothelial cells (HUVEC); actives raise or lower the signal. An outline of the steps: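 Chemicals are dosed onto human vascular endothelial primary cells (umbilical vein). After 24 h, uPAR is read by ELISA. Gain or loss of signal is fitted relative to DMSO.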

Read-out in assay [6]: Plasminogen activator inhibitor-1 (PAI1), SERPINE1 (gene 5054)
Kind of assay: BSK_BE3C_PAI1: BioMAP Diversity Plus: BE3C Assay for Plasminogen activator inhibitor-1 (PAI1) Biomarker Activity (AID 2283037). Conditions: primary human bronchial epithelial cells; actives raise or lower the signal. An outline of the steps:
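Values derive from bidirectional fitting against DMSO baseline of PAI-1 levels, measured by ELISA in human bronchial epithelial cells 24 h after compound addition.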

Read-out in assay [7]: Tissue plasminogen activator (tPA), PLAT (gene 5327)
Kind of assay: BSK_BE3C_tPA: BioMAP Diversity Plus: BE3C Assay for Tissue plasminogen activator (tPA) Biomarker Activity (AID 2283041).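 As to outcome: tPA level quantified by ELISA one day after compound addition.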 As to conditions: primary human bronchial epithelial cells; actives raise or lower the signal. An outline of the steps: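 Gain- or loss-of-signal in tPA, measured by ELISA, derived by bidirectional fitting against DMSO. Cells: human primary bronchial epithelial; read at 24 h after chemical dosing.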

Read-out in assay [8]: Macrophage colony-stimulating factor (MCSF), CSF1 (gene 1435)
Kind of assay: BSK_CASM3C_MCSF: BioMAP Diversity Plus: CASM3C Assay for Macrophage colony-stimulating factor (MCSF) Biomarker Activity (AID 2283044).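 Also: M-CSF protein amount quantified by ELISA after 24 h exposure.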 As to conditions: primary human coronary artery smooth muscle cells; actives raise or lower the signal.

Assay [9] in a line: BSK_CASM3C_SRB: Viability Assessment in the BioMAP Diversity Plus: CASM3C Assay (AID 2283050).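 Also: total protein by SRB staining as cytotoxicity measure in parallel cultures.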 As to conditions: primary human coronary artery smooth muscle cells.
Read-out in assay [10]: Thrombomodulin, THBD (gene 7056)
Description: BSK_CASM3C_Thrombomodulin: BioMAP Diversity Plus: CASM3C Assay for Thrombomodulin Biomarker Activity (AID 2283051).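 Also: thrombomodulin protein level measured by ELISA 24 h after dosing.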 As to conditions: primary human coronary artery smooth muscle cells; actives raise or lower the signal.

Read-out in assay [11]: Vascular cell adhesion molecule 1 (VCAM1), VCAM1 (gene 7412)
Description: BSK_CASM3C_VCAM1: BioMAP Diversity Plus: CASM3C Assay for Vascular cell adhesion molecule 1 (VCAM1) Biomarker Activity (AID 2283055).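 Also: VCAM-1 protein level quantified by ELISA on the cells.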 As to conditions: primary human coronary artery smooth muscle cells; actives raise or lower the signal.

Read-out in assay [12]: TIMP metallopeptidase inhibitor 2 (TIMP2), TIMP2 (gene 7077)
Description: BSK_KF3CT_TIMP2: BioMAP Diversity Plus: KF3CT Assay for TIMP metallopeptidase inhibitor 2 (TIMP2) Biomarker Activity (AID 2283071). As to conditions: primary human keratinocytes with fibroblasts; actives raise or lower the signal. Summed up: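 Chemicals were dosed onto human skin primary co-cultures of keratinocytes and foreskin fibroblasts, and TIMP-2 was measured by ELISA after 24 hours. Activity in either direction was fitted relative to DMSO.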

Read-out in assay [13]: Interleukin-1 alpha (IL1a), IL1A (gene 3552)
Kind of assay: BSK_LPS_IL1a: BioMAP Diversity Plus: LPS Assay for Interleukin-1 alpha (IL1a) Biomarker Activity (AID 2283080). As to conditions: primary human HUVEC with PBMC; actives raise or lower the signal. Summed up: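 Measured: IL-1 alpha via ELISA at 24 h in LPS-activated human umbilical vein endothelium–PBMC co-culture. Baseline: DMSO, bidirectional fitting.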

Read-out in assay [14]: Monocyte Chemoattractant Protein-1 (MCP1), CCL2 (gene 6347)
Kind of assay: BSK_LPS_MCP1: BioMAP Diversity Plus: LPS Assay for Monocyte Chemoattractant Protein-1 (MCP1) Biomarker Activity (AID 2283081).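 As to AC50: secreted MCP-1 protein quantified by ELISA in culture supernatant.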 As to conditions: primary human HUVEC with PBMC; actives raise or lower the signal. An outline of the steps: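 LPS-stimulated HUVEC/PBMC co-culture; chemical, 24 h; MCP-1 by ELISA; bidirectional fit vs DMSO; cytotoxicity via SRB (0.1% stain, 10% TCA fix, 560 nm) in parallel wells.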

The nature of assay [15]: BSK_LPS_PGE2: BioMAP Diversity Plus: LPS Assay for Prostaglandin E2 (PGE2) Biomarker Activity (AID 2283082). Conditions: primary human HUVEC with PBMC; actives raise or lower the signal. Summed up: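 Compounds were added to the LPS co-culture of endothelium and PBMC, and PGE2 was measured by ELISA after 24 h. Responses in either direction were fitted with DMSO as baseline.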

Read-out in another assay: CD38, CD38 (gene 952)
Description: BSK_SAg_CD38: BioMAP Diversity Plus: SAg Assay for CD38 Biomarker Activity (AID 2283087). As to conditions: primary human HUVEC with PBMC; actives raise or lower the signal. Summed up:
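CD38 quantified by ELISA (fluorescence) in a superantigen-activated endothelial cell–PBMC co-culture at 24 h post-dose. Activity fitted in both directions relative to DMSO; parallel SRB and Alamar Blue cytotoxicity read-outs.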

Read-out in a further assay: CD69, CD69 (gene 969)
Description: BSK_SAg_CD69: BioMAP Diversity Plus: SAg Assay for CD69 Biomarker Activity (AID 2283089).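 As to AC50: cell surface CD69 protein quantified by ELISA with fluorescence detection.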 Conditions: primary human HUVEC with PBMC; actives raise or lower the signal. An outline of the steps:
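HUVEC co-cultured with PBMC were dosed with chemical, and CD69 was measured by ELISA with fluorescence read-out 24 h later. Bidirectional curve fitting used DMSO as negative control and activity baseline.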

Read-out in assay [16]: E-selectin (Homo sapiens) (UniProt P16581)
Kind of assay: BSK_SAg_Eselectin: BioMAP Diversity Plus: SAg Assay for Eselectin Biomarker Activity (AID 2283091). As to conditions: primary human HUVEC with PBMC; actives raise or lower the signal. Summed up:
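Primary human endothelial cells and peripheral blood mononuclear cells were co-cultured and exposed to chemical for 24 hours. E-selectin levels were then quantified by ELISA, with bidirectional curve fitting normalised to DMSO controls.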

Read-out in assay [17]: Monokine induced gamma interferon (MIG), CXCL9 (gene 4283)
Kind of assay: BSK_SAg_MIG: BioMAP Diversity Plus: SAg Assay for Monokine induced gamma interferon (MIG) Biomarker Activity (AID 2283092). As to conditions: primary human HUVEC with PBMC; actives raise or lower the signal. Summed up:
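HUVEC plus human PBMC co-culture, chemicals dosed and MIG (CXCL9) quantified by ELISA at 24 h. Bidirectional curve fitting against DMSO as negative control and baseline, so both gain and loss of signal count as activity.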

A short description of assay [18]: BSK_SAg_Proliferation: Cell Proliferation Assessment in the BioMAP Diversity Plus: SAg Assay (AID 2283095).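 Also: relative cell number as total protein by SRB absorbance in sub-confluent culture.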 Conditions: primary human HUVEC with PBMC. An outline of the steps:
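Absorbance of sulforhodamine B at 560 nm reports total protein in a human vascular endothelial/PBMC co-culture after 96 h chemical exposure. Gain or loss of signal is fitted in both directions against DMSO.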

Chain of E-selectin (Homo sapiens) (P16581 whole entry, looked up): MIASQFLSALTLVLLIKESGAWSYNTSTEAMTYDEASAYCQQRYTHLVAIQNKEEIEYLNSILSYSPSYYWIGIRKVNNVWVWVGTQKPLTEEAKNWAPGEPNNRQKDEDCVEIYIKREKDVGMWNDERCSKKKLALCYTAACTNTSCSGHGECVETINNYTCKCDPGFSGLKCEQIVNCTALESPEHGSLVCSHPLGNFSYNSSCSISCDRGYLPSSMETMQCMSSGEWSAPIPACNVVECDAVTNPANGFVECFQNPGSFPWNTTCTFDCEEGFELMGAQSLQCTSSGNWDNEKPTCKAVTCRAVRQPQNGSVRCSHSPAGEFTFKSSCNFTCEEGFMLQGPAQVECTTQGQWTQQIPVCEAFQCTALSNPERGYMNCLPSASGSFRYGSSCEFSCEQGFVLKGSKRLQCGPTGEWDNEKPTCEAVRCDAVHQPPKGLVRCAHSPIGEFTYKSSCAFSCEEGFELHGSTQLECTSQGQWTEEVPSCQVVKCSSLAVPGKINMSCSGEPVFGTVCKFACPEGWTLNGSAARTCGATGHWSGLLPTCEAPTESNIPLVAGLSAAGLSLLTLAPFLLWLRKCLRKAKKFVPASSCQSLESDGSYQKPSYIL

With `C[N+](C)(C)CC(=O)O`, the compound was called inactive in assay [1].
As for `C=C(Cl)CCl`, the result in assay [1] was inactive.
Consider `O=[N+]([O-])c1ccc(Cl)cc1`, for which the result in assay [2], in assay [3], in assay [4], in assay [5], in assay [6] and in assay [7] was inactive. In addition, the outcome in [8], in assay [9], in [10], in assay [11], in assay [12] and in [13] was inactive. The outcome in assay [14] is “inactive”; in assay [15] it was “inactive”; with CD38, CD38 (gene 952) it was “inactive”; in the assay with CD69, CD69 (gene 969) it was “inactive”; in [16], “inactive”; in assay [17], “inactive”. Further, the result in [18] was inactive.
The AC50 is the midpoint of the concentration-response curve, whichever way the signal moves. In the case of `CC(=O)/C=C/c1ccccc1`, the result in assay [2], in assay [3], in [4], in [5], in assay [6] and in assay [7] was inactive. For the same compound, the outcome in [8], in assay [9], in assay [10], in assay [11], in assay [12] and in assay [14] was inactive. Moreover, the outcome in assay [15] is “inactive”; with CD38, CD38 (gene 952), “inactive”; in the assay with CD69, CD69 (gene 969), “inactive”; in [16], “inactive”; in assay [17], “inactive”. The concentration at half-maximal activity (AC50) is 20 µM (active) in assay [13] and 13 µM (active) in assay [18].
With `Cc1cc(C)c(C2=C(OC(=O)CC(C)(C)C)C3(CCCC3)OC2=O)c(C)c1`, in assay [1], the compound was classed as inactive.
The same measure, in the same setting: as for `c1ccc2c(c1)CCCC2`, the entry is “inactive”.
The same measure, in the same setting: the result for `O=CNC(N1CCN(C(NC=O)C(Cl)(Cl)Cl)CC1)C(Cl)(Cl)Cl` (stereo not given) reads “inactive”; that for `CSc1nc(N=[N+]=[N-])nc(NC(C)C)n1`, “inactive”.
Same read-out and setting: as for `N#CCNCC#N`, the entry is “inactive”.
Take `COC(C)(C)CCC[C@H](C)C/C=C/C(C)=C/C(=O)OC(C)C`: the AC50 in assay [2] is 31.1 µM (active); in [3], 25.6 µM (active); in [4] it was 32.4 µM (active); in assay [5] it was 32.6 µM (active); in assay [7], 9.71 µM (active); in assay [8], 13.7 µM (active). The AC50 in assay [10] was 14.3 µM (active); in assay [11], 20 µM (active); in [12], 9.64 µM (active); in assay [13] it was 36.4 µM (active); in assay [14], 29.6 µM (active); with CD38, CD38 (gene 952) it was 30.4 µM (active). Besides, the half-maximal activity concentration (AC50) in the assay with CD69, CD69 (gene 969) was 18 µM (active); in assay [16], 20 µM (active); in [18], 28.6 µM (active). Further, the outcome in assay [6], in assay [9], in [15] and in assay [17] was inactive.
Turning to `COCC(=O)N(c1c(C)cccc1C)N1CCOC1=O`, the result in assay [2], in [3], in assay [4], in [5], in assay [6] and in assay [7] was inactive. Also, the outcome in [8], in assay [9], in assay [10], in assay [11], in assay [12] and in [13] was inactive. The outcome is “inactive” in assay [14]; “inactive” in assay [15]; “inactive” in the assay with CD38, CD38 (gene 952); “inactive” in the assay with CD69, CD69 (gene 969); “inactive” in assay [16]; “inactive” in assay [17]. Also, the result in assay [18] was inactive.
Consider `C=C(Cl)Cl`, for which the result in assay [1] was inactive.
In the case of `c1ccc(P(c2ccccc2)c2ccccc2)cc1`, in [1], the half-maximal activity concentration (AC50) was 15.2 µM (active).
